Hit rate of the full screen: of about 320,000 compounds, about 3,100 (0.97%) were called active. The sample holds actives, similar compounds and a random draw of the others, so the mix is not that of the screen. Values without a mark were called inactive.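 Rule for the calls: active = mean replicate inhibition of at least 70% and a set share of replicates each scoring 70 or more; inconclusive = meets just one of the two criteria; inactive = fails both criteria.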

Drawing on PubChem BioAssay AID488896 (Broad Institute, 2010), this text covers inhibition for 58 compounds.

Chain of Scavenger receptor class B member 1 (Mus musculus) (Q61009 whole entry, looked up): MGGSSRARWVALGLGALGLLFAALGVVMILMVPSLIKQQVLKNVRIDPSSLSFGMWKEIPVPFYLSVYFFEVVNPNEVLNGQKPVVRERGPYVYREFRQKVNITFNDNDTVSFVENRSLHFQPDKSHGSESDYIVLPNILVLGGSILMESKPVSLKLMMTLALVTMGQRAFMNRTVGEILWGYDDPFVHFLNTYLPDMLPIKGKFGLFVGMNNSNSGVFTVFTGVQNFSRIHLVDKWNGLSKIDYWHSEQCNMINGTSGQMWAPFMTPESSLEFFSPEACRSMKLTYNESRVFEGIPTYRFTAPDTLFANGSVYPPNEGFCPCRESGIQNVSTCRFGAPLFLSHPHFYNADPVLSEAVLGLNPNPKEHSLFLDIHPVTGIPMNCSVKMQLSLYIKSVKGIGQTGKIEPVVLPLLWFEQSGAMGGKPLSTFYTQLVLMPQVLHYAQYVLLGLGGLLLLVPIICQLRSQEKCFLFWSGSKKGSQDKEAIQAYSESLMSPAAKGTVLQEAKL

This assay addresses Scavenger receptor class B member 1 (Mus musculus) (UniProt Q61009). In words: mouse SR-BI DiI-HDL uptake blockers – ldlA[mSR-BI] cells, fluorescence, single point, primary screen (AID 488896).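 Note: 0% = median of neutral control wells and 100% = median of positive control wells.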 As to conditions: ldlA[mSR-BI] CHO cells, 3 h, at 12.5 µM, hits give high values.
Turning to `COc1ccc2sc(-c3ccc(S(C)(=O)=O)cc3)c(C#Cc3cncn3C)c2c1`, the inhibition – broadly, the change of the read-out against control, counted positive when it falls – was 13.9%. As for `CN(C)c1ccc(Nc2c3c4c(cccc4n(C)c2=O)C(=O)c2ccccc2-3)cc1`, the figure is 99.9% (active); as for `Cc1ccc(C)c(NS(=O)(=O)c2ccc(OCC(=O)NCc3cccnc3)cc2)c1`, -23.5%. As for `O=C(CC1Sc2ccccc2NC1=O)NNc1ccc(Cl)c(Cl)c1` (stereo not drawn), the figure is 45.6%; as for `CNc1nc(-c2ccccc2)cc(-c2ccccc2)n1`, 21.8%. As for `CC(C)(C)c1cc(C(=O)NN)n(Cc2ccc(Cl)cc2Cl)n1`, the figure is 80.1% (active); as for `C(=N/Nc1cc(N2CCOCC2)nc(N2CCOCC2)n1)/c1ccccc1`, 76% (active). With `O=C1CC(C(=O)O)NC(=S)N1` (stereo not drawn), the inhibition is -3.49%. In the case of `O=C(Nc1c[nH]c(=O)[nH]c1=O)OCc1ccccc1`, the inhibition is -8.08%. As for `CC1=CC(C)(C)N(C(=O)CSc2nccn2C)c2cc(C)ccc21`, the figure is -2.67%; as for `O=C(Nc1ccccc1)Oc1cccc2cccnc12`, -13.2%. As for `COC(=O)C1=CN(C)C=C(C(=O)OC)C1c1ccc(Cl)cc1Cl`, the figure is -0.162%.

With `CC(=O)N1CCc2ccc(N)cc21`, the inhibition is 12.2%.

`Cc1ccc(N=C2SCCCN2C(=O)c2cccc(N3C(=O)CCC3=O)c2)cc1Cl`: the inhibition is 32.4%. Turning to `COc1ccc(Cn2cc(CN3CCS(=O)(=O)N(Cc4ccc(-c5cccc(Cl)c5)cc4)C(C)C3=O)nn2)cc1` (stereo not drawn), the inhibition was 34.7%. The figure for `CN(C)S(=O)(=O)Oc1ccccc1C(=O)Nc1ccccc1Cl` is 79.9% (active). The figure for `Cc1cccc(NC(=O)CSc2nnc(-c3ccco3)o2)c1` is -5.55%; for `COc1cccc(NC(=O)CN2CCN(c3nc(-c4cccc(OC)c4)cs3)CC2)c1` it is 19.1%. As for `COc1cc(OC)cc(-c2nnc(N(C)C(=O)c3ccncc3)s2)c1`, the figure is 45%; as for `Brc1ccc(-c2csc(N/N=C/c3cccnc3)n2)cc1`, 37.2%; as for `Cc1ccc(NC(=O)c2ccc(Cl)nc2)cc1S(=O)(=O)N1CCOCC1`, 74.1% (active). In the case of `O=C(N/N=C/c1ccccc1O)C1CCCC1`, the inhibition is 4.81%. The figure for `C=CCCC(=O)Nc1nc(C)c(-c2csc(Nc3ccc(Cl)cc3)n2)s1` is 104% (active). As for `O=C1C(=O)N(c2ccccc2)C(c2ccccc2)C1c1ccccc1` (stereo not drawn), the figure is 3.47%; as for `CC[C@]12c3[nH]c4cc(CCC(=O)N(C)C)ccc4c3CCN1C(=O)[C@@H](CC(=O)NCc1ccco1)C[C@@H]2C(=O)N1CCN(C(=O)c2ccco2)CC1`, 2.87%; as for `CN(CCNC(=O)c1cc2c(-c3ccccc3F)nn(C)c2s1)C1CCCCC1`, 42%. Take `CCCC(=O)N(CCN1CCOCC1)c1nc2ccc(OCC)cc2s1`: the inhibition was 40.2%. In the case of `CCOc1cc(/C=N/NC(=O)c2cccc(S(=O)(=O)N3CCOCC3)c2)ccc1OCC(=O)N(C)C`, the inhibition was 23.7%. For the compound `S=C(Nc1ccccc1)Nc1ccc2ccccc2c1`, the inhibition was 9.12%.

In the case of `COc1ccccc1C(=O)c1ccccc1C(=O)c1ccccc1`, the inhibition is 6.29%. In the case of `CNN/C(N=Cc1ccc([N+](=O)[O-])s1)=N\S(=O)(=O)c1cc(C)c(Cl)cc1SCc1ccccc1`, the inhibition is -9.94%. Turning to `COc1cccc(C(=O)NNC(=O)c2cccc(F)c2)c1`, the inhibition was -14.2%. The figure for `Cc1ccc2occ(/C=N/NC(=O)c3ccccc3C)c(=O)c2c1` is -16.4%; for `O=C(Nc1ccccc1Cl)c1ccccc1S(=O)(=O)c1ccccc1[N+](=O)[O-]` it is 4.02%. `CN(C(=O)c1cccc(NC(=O)Cc2ccc(NC(=O)C3CCCN(C(=O)C4CC4)C3)cc2)c1)C1CC1` (stereo not drawn): the inhibition is 70%. As for `CC1(C)C(=O)CCC2(C)C1=CCC1C2C(=O)CC2(C)C1CCC2(O)C(=O)CO` (stereo not drawn), the figure is -7.32%; as for `COc1ccc(-c2c(C)cc3oc(=O)cc(-c4ccccc4)c3c2C)cc1C=O`, 75.1% (active). Consider `O=C1NCC(c2ccccc2)(c2ccccc2)C(=O)N1`, for which the inhibition was -22.9%. For `COc1ccc2sc(-c3ccc(S(C)(=O)=O)cc3)c(-c3ccc(C(N)=O)cc3)c2c1`, the inhibition was 54.1%.

Consider `Cc1ccc(S(=O)(=O)N2CCN(C(=O)COC(=O)c3c(C)cc(C)cc3C)CC2)c(C)c1`, for which the inhibition is 20.4%. For the compound `CCOc1ccc(NC(=O)CN2CCN(CC(=O)Nc3ccc(OC)cc3)CC2)cc1`, the inhibition is 77.8% (active).

With `O=C(NN=Cc1ccccc1O)NN=Cc1ccccc1O`, the inhibition is 79.8% (active). `COc1ccc(Nc2ncc(F)c(N3CCOCC3)n2)cc1`: the inhibition is 22.2%.

With `CC(=NNC(=S)N1CCCCCC1)c1ccccn1`, the inhibition is 22.4%. Turning to `COC(=O)CCc1sc(Nc2ccc(Br)cc2)nc1-c1ccc(OC)cc1`, the inhibition was 87.4% (active). As for `COc1cc(C(=O)NNC(=O)c2ccc(S(=O)(=O)N3CCCCC3)cc2)cc(OC)c1OC`, the figure is -0.571%. As for `CCOc1cc(NS(=O)(=O)c2ccc(OC)cc2)c(OCC)cc1NC(C)=O`, the figure is -2.12%; as for `CC(C)(C)OC(=O)NNc1c2ccccc2nc2ccccc12`, 23.2%. The figure for `Oc1c(Cl)cc(Cl)c(Cl)c1Cc1c(O)c(Cl)cc(Cl)c1Cl` is 78.2% (active); for `O=C(Cc1ccc(NC(=O)C2CCCN(C(=O)CCc3ccccc3)C2)cc1)Nc1ccc(C(=O)N2CCOCC2)cc1` (stereo not drawn) it is 58.6%.

As for `CC(C)C(=O)Nc1cccc(NC(=O)c2ccc([N+](=O)[O-])cc2Cl)c1`, the inhibition is -2.31%. With `CSCCC(NC(=O)COc1ccccc1)C(=O)N1CCN(c2cccc(C(F)(F)F)c2)CC1` (stereo not drawn), the inhibition was 13.3%. Take `COc1ccc(CNC2CCCCC2)cc1`: the inhibition is -32.1%. As for `CC(C)Cn1cnc2c(SCc3ccc(Cl)cc3)nc(N)nc21`, the figure is 7.71%. For the compound `CCN1CCN(c2c(Cl)cccc2NC(=O)c2ccc(Br)o2)CC1`, the inhibition is 33.7%. The figure for `COc1ccc(C(CNC(=O)c2cccc(S(=O)(=O)Nc3ccc(Br)cc3)c2)N(C)C)cc1` (stereo not drawn) is -24.3%; for `CC(C)CN1CC(C)C(=O)N(c2ccccc2)C1=S` (stereo not drawn) it is -3.77%. As for `CCC(C(=O)OCC(=O)Nc1ccc(C(=O)Nc2ccc(OC)cc2)cc1)c1ccccc1` (stereo not drawn), the figure is 79.1% (active).
